Measurements published in PubChem BioAssay (NCATS).
“And” between values parts separate entries of the source, which are not always exact repeats. Equal values may be shown once. Results filed as inconclusive are left out. The source made the active and inactive calls. Unless noted, calls follow the shape of the dose curve; as a rule, active = well fitted curve in the direction sought with a large enough effect; inconclusive = small, poorly fitted or top-dose-only effect, or another doubt; inactive = no such curve, though single readings can be large; an effect the other way counts as inactive or inconclusive.

How the values were obtained:
[1] = Cellular Toxicity (caspase-3) HepG2 (AID 654);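 also: cells exposed to compound for 16 hours before reading; 0% = DMSO alone and 100% = caspase signal from 100 µM tamoxifen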
Procedure, shortened: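 Caspase 3/7 activation is measured as a luminescence increase (aminoluciferin substrate) after 16 h compound exposure of human hepatocarcinoma HepG2 cells. AC50 values are Hill fits, scaled between DMSO baseline and 100 uM tamoxifen stimulation.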

[2] = Cellular Toxicity (caspase-3) SK-N-SH (AID 661);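 also: 0% = DMSO basal and 100% = 10 µM staurosporine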
Procedure, shortened: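 Caspase 3/7 activation was read by luminogenic substrate cleavage after 16 hour treatment of SK-N-SH cells. Signal was scaled between DMSO and 10 uM staurosporine, and concentration-response data were fitted with the Hill equation for AC50.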

[3] = Cellular Toxicity (caspase-3) Hek293 (AID 664); details: HEK293 caspase-3 activation, DMSO = 0%, 100 µM tamoxifen = 100%; at 92.2 µM (top of the series);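 also: cells exposed to compound for 16 h at 37 °C before readout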
Procedure, shortened: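 Concentration-response qHTS: caspase 3/7 activation measured by luminescent aminoluciferin substrate cleavage after 16 h compound exposure of Hek 293 cells. AC50 from Hill equation, with DMSO as basal and 100 uM tamoxifen as 100%.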

[4] = Cellular Toxicity (caspase-3) N2a (AID 665);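 also: compound exposure lasted 16 h at 37 °C before readout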
Procedure, shortened: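 Caspase-3/7 activation measured as luminescence from Caspase-Glo reagent (1 h, room temperature) after 16 h compound exposure of mouse N2a cells. AC50 values from Hill-equation concentration-response, scaled between DMSO and 10 uM staurosporine.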

[5] = Cellular Toxicity (caspase-3) NIH 3T3 (AID 666);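 also: caspase signal read after 16 h compound exposure; 0% = DMSO basal and 100% = 100 µM tamoxifen stimulation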
Procedure, shortened: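 Caspase-Glo 3/7 luminescence reported caspase activation in 1000 NIH 3T3 cells/well after 16 h compound exposure at 37 C. DMSO set basal and 100 uM tamoxifen set 100% stimulation; concentration-response modeled with the Hill equation for AC50.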

[6] = Cellular Toxicity (caspase-3) Renal Proximal Tubule (AID 667);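 also: cells exposed to compound for 16 hours at 37 °C before detection; 0% = DMSO basal and 100% = 10 µM staurosporine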
Procedure, shortened: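 Caspase 3/7 activation measured by luminescent aminoluciferin release in primary rat proximal tubule cells after 16 hr compound exposure at 37 °C. AC50 from Hill-fitted concentration-response, scaled between DMSO and 10 uM staurosporine.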

[7] = MultiTox-Fluor Cytotoxicity Assay - LYMP1-003 - Dead Cells (AID 961); also: nearly all actives have a fitted effect of over 70% in size; also: potency is read from the fitted curve at half-maximal effect
Procedure, shortened: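 Acute toxicity is scored as increased dead-cell protease activity in human lymphoblastoid LYMP1-003 cells after 16 h compound exposure in complete culture medium. Activity is normalized to DMSO basal and 15 uM tetraoctylammonium bromide as full response.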

[8] = Cell Viability - LYMP2-003 (AID 965);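 also: cells exposed to compounds for 24 h before reading; 0% = DMSO only and full effect = 92 µM tetraoctylammonium bromide; nearly all actives have a fitted effect of over 50% in size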
Procedure, shortened: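 CellTiter-Glo luminescence quantified ATP loss after 24 h compound treatment of LYMP2-003 lymphoblastoid cells at 37 C. Titration series were fitted with the standard Hill equation to give AC50.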

[9] = Cell Viability - LYMP2-009 (AID 968); also: nearly all actives have a fitted effect of over 55% in size; also: potency is read from the fitted curve at half-maximal effect
[10] = Cell Viability - LYMP2-013 (AID 970); also: nearly all actives have a fitted effect of over 55% in size; also: potency is read from the fitted curve at half-maximal effect
Procedure, shortened: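 qHTS cytotoxicity: ATP-dependent luminescence (CellTiter-Glo, 30 min room temperature) read after 24 h compound exposure at 37 C of 2500 LYMP2-013 lymphoblastoid cells per well. Concentration-response fitted with Hill equation to give AC50.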

[11] = Cell Viability - LYMP2-025 (AID 976);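 also: plate controls were DMSO only for no effect and tetraoctylammonium bromide control for full effect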
Procedure, shortened: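 Cytotoxicity read as loss of intracellular ATP (luciferase luminescence) after 24 h compound treatment at 37 C. Uses LYMP2-025 lymphoblastoid cells in 1536-well format; Hill-equation modelling gives AC50; tetraoctylammonium bromide as positive control.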

[12] = Cell Viability - LYMP2-006 (AID 978); also: % is scaled to controls: 0 for no effect and ±100 for the full control effect; nearly all actives have a fitted effect of over 60% in size
Procedure, shortened: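 Potency values are Hill-fit AC50s for decreases in intracellular ATP (CellTiter-Glo luminescence). LYMP2-006 lymphoblastoid cells, 2500 per well, were exposed to compound in complete culture medium for 24 hr at 37 C.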

[13] = Cell Viability - LYMP2-007 (AID 979);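 also: cells exposed to compound for 24 h before reading; 0% = DMSO only and the negative end = 92 µM tetraoctylammonium bromide; nearly all actives have a fitted effect of over 60% in size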
Procedure, shortened: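 AC50 values come from Hill-equation fits of luminescent intracellular ATP (CellTiter-Glo, 30 min, room temperature) following 24 h compound exposure at 37 C. Cells: LYMP2-007 lymphoblastoid line, 2500 per well, in complete culture medium.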

[14] = Cell Viability - LYMP2-008 (AID 980); also: nearly all actives have a fitted effect of over 60% in size; also: potency is read from the fitted curve at half-maximal effect
Procedure, shortened: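 Cytotoxicity determined from ATP-dependent luciferase luminescence (CellTiter-Glo) following 24 h compound exposure of human lymphoblastoid LYMP2-008 cells at 37 C. Concentration-response data fitted to the Hill equation to give AC50.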

[15] = Cell Viability - LYMP1-002 - Assay at 24 hr (AID 993); also: % is scaled to controls: 0 for no effect and ±100 for the full control effect
Procedure, shortened: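 qHTS cytotoxicity at 24 h: CellTiter-Glo ATP luminescence in lymphoblastoid line LYMP1-002 incubated with compound at 37 °C. Concentration-response modeled with the Hill equation for AC50; tetraoctylammonium bromide served as positive control.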

[16] = qHTS Assay for Identification of Small Molecule Inducers of Hypoxia Response (AID 2120; active = well fitted curve in the direction sought with a large enough effect in the signal ratio, with a control signal flat, not every such curve was filed as active; the % refers to the signal ratio; also: 0% is about no effect)
Procedure, shortened: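 Reporter induction read as the CCF4 blue/green (460nm/530nm) emission ratio after 2.5 h dye loading at room temperature. ME-180 HRE-beta-lactamase cells received titrated compounds for 17 h at 37 degrees Celsius; AC50 values derived.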

[17] = molecular target: Peroxisome proliferator-activated receptor alpha (Homo sapiens) (UniProt Q07869); experiment: qHTS assay for small molecule agonists of the peroxisome proliferator-activated receptor alpha (PPARalpha) signaling pathway (AID 651778); details: PathHunter PPARalpha complementation, chemiluminescence, 6 h; active compounds read high; also: % of control where 0% means no effect
Chain of Peroxisome proliferator-activated receptor alpha (Homo sapiens) (Q07869 whole entry, looked up): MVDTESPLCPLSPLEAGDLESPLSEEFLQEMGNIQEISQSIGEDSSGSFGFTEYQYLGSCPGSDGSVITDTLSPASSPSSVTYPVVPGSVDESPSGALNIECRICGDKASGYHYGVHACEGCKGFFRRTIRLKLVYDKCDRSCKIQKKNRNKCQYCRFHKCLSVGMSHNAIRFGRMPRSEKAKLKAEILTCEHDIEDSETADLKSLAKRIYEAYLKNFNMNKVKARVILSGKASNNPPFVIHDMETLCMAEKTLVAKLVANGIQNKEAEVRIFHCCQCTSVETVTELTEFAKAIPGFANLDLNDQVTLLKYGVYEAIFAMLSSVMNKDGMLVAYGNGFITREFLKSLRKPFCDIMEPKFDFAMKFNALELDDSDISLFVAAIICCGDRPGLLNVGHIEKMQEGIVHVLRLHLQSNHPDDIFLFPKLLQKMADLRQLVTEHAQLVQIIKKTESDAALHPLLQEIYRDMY
Procedure, shortened: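 Cells plated at 2,000/well and held overnight at 37 C, 5% CO2, then compound added by pin tool for 6 hr; after PathHunter detection reagent and 60 min at room temperature, chemiluminescence from enzyme complementation was read.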

[18] = qHTS assay for small molecule agonists of the antioxidant response element (ARE) signaling pathway measured by Nrf2-dependant transcriptional activity - cell viability counter screen (AID 720653; active = well fitted curve in the direction sought with a large enough effect in the repeat runs; an effect the other way counts as inactive or inconclusive; also: % is scaled to controls: 0 for no effect and ±100 for the full control effect); details: ARE-bla HepG2 viability, CellTiter-Glo ATP luminescence, 16 h; active compounds read low
Procedure, shortened: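 ARE-bla HepG2 cells (2,000/well) rested 5 hrs at 37C/5% CO2, then exposed to compounds in DMSO for 16 hrs. Viability was read in the same wells as intracellular ATP by luminescence, 30 min at room temperature after reagent addition.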

[19] = qHTS assay for cell viability of HEK293 cells (AID 743288); details: ATP luminescence (CellTiter-Glo), 18 h, active compounds read low; also: % is scaled to controls: 0 for no effect and ±100 for the full control effect; nearly all actives have a fitted effect of over 50% in size
Procedure, shortened: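 Readout is luciferase-coupled ATP content (CellTiter-Glo luminescence, 30 min room temperature) as a measure of metabolically competent cells. Parental HEK293 cells were plated 5 h or more before compound addition, then treated 18 h at 37 C.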

[20] = qHTS assay for cell viability of the p53RE-bla HCT-116 cell line (AID 743292); also: % is scaled to controls: 0 for no effect and ±100 for the full control effect; nearly all actives have a fitted effect of over 55% in size
Procedure, shortened: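 After plating at 4,000 cells per well and a 5 h rest at 37 C, HCT-116 cells carrying p53RE-bla received test chemicals in DMSO. Sixteen hours later at 37 C, CellTiter-Glo was added and luminescence recorded following 30 min at room temperature.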

O=C(O)CCl
inactive: outcome [1] | Potency [2] | caspase-3 activation [3] -1.43% | outcome [4] | Potency [5] | outcome [6] | Potency [7] | Potency [8] | Potency [9] | Potency [10] | Potency [11] | Potency [12] | Potency [13] | Potency [14] | Potency [15] | Potency [16] | max response [17] -6.37% | max response [18] 1.47% | max response [19] -4.45% | Potency [20]

c1ccc2c(c1)CCNC2
inactive: outcome [1] | Potency [2] | caspase-3 activation [3] -0.664% | outcome [4] | Potency [5] | outcome [6] | Potency [7] | Potency [8] | Potency [9] | Potency [10] | Potency [11] | Potency [12] | Potency [13] | Potency [14] | Potency [15] | Potency [16] | max response [17] 5.32% | max response [18] 5.02% | max response [19] 1.81% | Potency [20]

Cc1ccc(N)c(N)c1
inactive: outcome [1] | Potency [2] | caspase-3 activation [3] 8.54% | outcome [4] | Potency [5] | outcome [6] | Potency [11] | Potency [15] | Potency [16] | max response [17] -2.85% | max response [18] -6.6% | max response [19] -20.1% | Potency [20]
active: Potency [7] 15.8 µM | Potency [9] 25.1 µM | Potency [10] 39.8 µM | Potency [14] 39.8 µM

CSSC
inactive: outcome [1] | Potency [2] | caspase-3 activation [3] -3.42% | outcome [4] | Potency [5] | outcome [6] | Potency [7] | Potency [8] | Potency [9] | Potency [10] | Potency [11] | Potency [12] | Potency [13] | Potency [14] | Potency [15] | Potency [16] | max response [17] -6.95% | max response [18] 1.42% | max response [19] -1.5% | Potency [20]

CC(=O)CCC(C)=O
inactive: outcome [1] | Potency [2] | caspase-3 activation [3] 0.261% | outcome [4] | Potency [5] | outcome [6] | Potency [7] | Potency [8] | Potency [9] | Potency [10] | Potency [11] | Potency [12] | Potency [13] | Potency [14] | Potency [15] | Potency [16] | max response [17] -3.42% | max response [18] 0.0815% | max response [19] -8.83% | Potency [20]

CC(C)(OOC(C)(C)c1ccccc1)c1ccccc1
inactive: outcome [1] | Potency [2] | caspase-3 activation [3] 4.99% | outcome [4] | Potency [5] | outcome [6] | Potency [7] | Potency [8] | Potency [9] | Potency [10] | Potency [11] | Potency [12] | Potency [13] | Potency [14] | Potency [15] | Potency [16] | max response [17] -0.439% and 3.52% | max response [18] -15.2% and -2.58% | max response [19] -10.5% and -9.14% | Potency [20]

O=S(=O)(Cl)c1ccccc1
inactive: outcome [1] | Potency [2] | caspase-3 activation [3] -0.803% | outcome [4] | Potency [5] | outcome [6] | Potency [7] | Potency [8] | Potency [9] | Potency [10] | Potency [11] | Potency [12] | Potency [13] | Potency [14] | Potency [15] | Potency [16] | max response [17] -0.206% and -0.679% | max response [18] 9.62% and -3.03% | max response [19] 1.81% and -4.13% | Potency [20]

CC(C)C#N
inactive: outcome [1] | Potency [2] | caspase-3 activation [3] 1.03% | outcome [4] | Potency [5] | outcome [6] | Potency [7] | Potency [8] | Potency [9] | Potency [10] | Potency [11] | Potency [12] | Potency [13] | Potency [14] | Potency [15] | Potency [16] | max response [17] 2.25% | max response [18] 1.74% | max response [19] 0.536% | Potency [20]

NNC(N)=S
inactive: outcome [1] | Potency [2] | caspase-3 activation [3] 0.435% | outcome [4] | Potency [5] | outcome [6] | Potency [7] | Potency [8] | Potency [9] | Potency [10] | Potency [11] | Potency [12] | Potency [13] | Potency [14] | Potency [15] | Potency [16] | max response [17] -1.77% | max response [18] 16.5% | max response [19] 1.66% | Potency [20]

Oc1cc(Cl)ccc1Cl
inactive: outcome [1] | Potency [2] | caspase-3 activation [3] -1.46% | outcome [4] | Potency [5] | outcome [6] | Potency [7] | Potency [8] | Potency [9] | Potency [10] | Potency [11] | Potency [12] | Potency [13] | Potency [14] | Potency [15] | Potency [16] | max response [17] -3.18% and 0.376% | max response [18] 14.5% and -2.04% | max response [19] 5.28% and -9.5% | Potency [20]
